Values without a mark were called inactive.
Tests used:
Settings in all cases: 60 µM; 5 days; temperature: 20 °C
Meloidogyne hapla J2 = experiment: proportion of mobile M. hapla J2 relative to DMSO control (fraction of DMSO control); higher = more viable, less nematicidal, active = 0.7 or less
Method in brief: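 Compound was pinned to 60 µM final (0.6% v/v DMSO) into 96-well wells, each holding about 25 M. hapla J2 in distilled water. Plates were sealed and shaken for 5 days at 20 °C and 200 rpm, then given 2 µL 1 M NaOH per well. Microscopic mobility scores were normalised to the mean of the plate's own DMSO wells, eight per plate, with two biological replicates averaged.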

[1] = system: Caenorhabditis elegans dauer (daf-2(e1370)); experiment: proportion of mobile C. elegans dauer larvae relative to DMSO control (fraction of DMSO control); higher = more viable, less nematicidal, active = 0.63 or less; extreme values may be limits of the assay
Method in brief: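 The proportion of mobile worms, relative to DMSO wells, was scored by dissection microscope and averaged over two biological replicates. Worms were C. elegans dauers, about 20 per well in liquid NGM in 96-well plates, generated from synchronized larvae on MYOB plates with E. coli OP50 at 25 °C for 48 h. They were treated with compound pinned to 60 µM final (0.6% v/v DMSO) and kept in sealed plates shaken at 200 rpm for 5 days at 20 °C.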

Ditylenchus dipsaci = experiment: proportion of mobile D. dipsaci (mixed stage) relative to DMSO control (fraction of DMSO control); higher = more viable, less nematicidal, active = 0.86 or less; extreme values may be limits of the assay
Method in brief: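 Mobility values are relative to DMSO controls and are averages of two biological replicates. For each well of a 96-well plate, about 20 D. dipsaci worms, grown on pea plants in Gamborg B-5 agar and funnel-extracted into water, were dispensed in distilled water. Plates received pinned compound at 60 µM final with 0.6% v/v DMSO and were sealed and shaken at 200 rpm for 5 days at 20 °C before 2 µL 1 M NaOH was added and mobile worms were scored by microscope.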

| Compound | proportion of mobile M. hapla J2 (Meloidogyne hapla J2) | proportion of mobile C. elegans dauer larvae [1] | proportion of mobile D. dipsaci (Ditylenchus dipsaci) |
| --- | --- | --- | --- |
| Cc1ccc(SCc2nc(-c3ccc(C)cc3)no2)cc1 | 0.854 | 1 | 1 |
| Clc1ccc(-c2nc(C3CCCCC3)no2)cc1 | 1.04 | 1 | 1 |
| Cc1ccc(-c2noc(-c3ccc(-n4nncc4C)cc3)n2)cc1 | 0.978 | 1 | 1 |
| CCCc1nnc(SCc2nnc(-c3ccccc3)o2)o1 | 1.03 | 1 | 1 |
| Brc1cccc(-c2nnc(SCc3ccccc3)o2)c1 | 0.968 | 1 | 1 |
| O=C(CSc1nnc(-c2ccccc2Cl)o1)Nc1ccc(F)cc1 | 0.896 | 1 | 1 |
| CCOc1nc(-c2ccccc2)ccc1-c1noc(-c2cccc(OC)c2)n1 | 0.759 | 1 | 1 |
| Clc1cc(Br)ccc1OCc1nc(-c2ccccc2)no1 | 0.818 | 1 | 1 |
| COc1ccc(-c2noc(-c3ccc(C)c(C)c3)n2)cc1 | 0.807 | 1 | 1 |
| CCOc1cc(-c2nc(-c3ccccc3C)no2)cc(OCC)c1OCC | 0.821 | 1 | 1 |
| CCOC(=O)c1c(NC(=O)CSc2nnc(-c3ccccc3OCC)o2)sc(C(C)=O)c1C | 0.918 | 1 | 1 |
| Clc1ccc(-c2nnc(SCc3ccccc3)o2)cc1 | 0.827 | 1 | 1 |
| CCOc1ccccc1-c1nc(-c2ccc(NC(=O)CCc3ccc(OC)cc3)cc2)no1 | 0.918 | 1 | 1 |
| Cc1[nH]c2ccc(-c3nnc(SCC(=O)NCc4ccc(F)cc4)o3)cc2c1C | 0.865 | 1 | 1 |
| Cc1cccc(OC(C)c2nc(-c3ccncc3)no2)c1 (stereo not drawn) | 0.988 | 0.85 | 1 |
| CCN(CC)C(=O)CSc1nnc(-c2ccc(Cl)cc2Cl)o1 | 1.03 | 1 | 1 |
| CCn1c(SCc2nnc(-c3ccccc3)o2)nnc1-c1ccco1 | 0.948 | 1 | 1 |
| Brc1ccc(CSc2nnc(-c3ccncc3)o2)cc1 | 1.01 | 1 | 1 |
| Cc1ccc(-c2noc(-c3ccc(C)cc3Cl)n2)cc1 | 0.893 | 1 | 1 |
| CCOC(=O)c1c(NC(=O)CSc2nnc(-c3ccc(Cl)cc3)o2)sc(C(C)=O)c1C | 0.809 | 1 | 1 |
| Cc1ccc(-c2noc(-c3ccccc3C(=O)N3CCC(C)CC3)n2)cc1 | 0.999 | 1 | 1 |
| CC(C)Oc1cccc(-c2nc(-c3ccccn3)no2)c1 | 1.01 | 0.667 | 1 |
| Cc1cccc(-c2nnc(SCC(=O)NCCc3ccccc3)o2)c1 | 0.872 | 1 | 1 |
| COC(=O)c1ccc(CSc2nnc(-c3ccncc3)o2)cc1 | 0.999 | 1 | 1 |
| COc1ccc(OCc2nc(-c3ccccc3)no2)cc1 | 0.891 | 1 | 1 |

| Compound | proportion of mobile M. hapla J2 (Meloidogyne hapla J2) | proportion of mobile C. elegans dauer larvae [1] | proportion of mobile D. dipsaci (Ditylenchus dipsaci) |
| --- | --- | --- | --- |
| CC(C)C(=O)Nc1ccccc1-c1nc(-c2ccccn2)no1 | 0.995 | 1 | 1 |
| CC(C)CCC(=O)Nc1ccccc1-c1nc(-c2ccccn2)no1 | 1.03 | 1 | 1 |
| COc1nc(C)ccc1-c1noc(-c2ccccc2Br)n1 | 0.917 | 1 | 1 |
| COc1ccccc1-c1noc(-c2ccccc2C)n1 | 0.962 | 1 | 1 |
| COc1cccc(-c2nnc(SCC(=O)Nc3ccccc3)o2)c1 | 1.03 | 1 | 1 |
| Cc1cc(OCc2nc(-c3cccnc3)no2)c(C)c(C)c1Br | 0.934 | 1 | 1 |
| COc1ccc(Cl)cc1NC(=O)CSc1nnc(-c2ccc(C)cc2)o1 | 0.982 | 1 | 1 |
| Brc1cccc(-c2nc(-c3ccccc3)no2)c1 | 1.02 | 1 | 1 |
| COc1ccc(-c2nnc(SCC(=O)Nc3cc(Cl)ccc3C)o2)cc1 | 0.904 | 1 | 1 |
| COc1ccccc1NC(=O)c1ccccc1-c1nc(-c2ccc(Cl)cc2)no1 | 0.78 | 1 | 1 |
| COc1ccc(-c2noc(-c3ccccc3C)n2)cc1 | 0.898 | 0.533 (active) | 1 |
| Cc1cc(C)c(C)c(OCc2nc(-c3cccnc3)no2)c1 | 0.58 (active) | 1 | 1 |
| Brc1ccc(-c2nc(-c3ccc4c(c3)OCO4)no2)cc1 | 1.03 | 1 | 1 |
| COc1ccc(C(=O)Nc2ccc(-c3nnc(SCc4ccccc4)o3)cc2)cc1 | 1.07 | 1 | 1 |
| Clc1ccccc1-c1noc(-c2ccncc2)n1 | 0.953 | 1 | 1 |
| N#Cc1ccc(CSc2nnc(-c3ccncc3)o2)cc1 | 0.972 | 1 | 1 |
| Fc1cccc(Cl)c1CSc1nnc(-c2ccccc2)o1 | 1 | 0.977 | 1 |
| Cc1ccccc1CSc1nnc(-c2ccccc2Cl)o1 | 0.888 | 1 | 1 |
| CCOc1ccccc1NC(=O)CSc1nnc(-c2ccccc2)o1 | 0.977 | 1 | 1 |
| Cc1ccccc1CSc1nnc(-c2ccco2)n1C | 1.03 | 1 | 0.75 (active) |
| CCOc1nc(-c2ccccc2)ccc1-c1noc(CC)n1 | 0.998 | 1 | 1 |
| Cc1cc(OCc2nc(-c3ccncc3)no2)ccc1Br | 1.05 | 1 | 1 |
| CCOc1nc(-c2ccc(C)cc2)ccc1-c1noc(-c2cccnc2)n1 | 0.842 | 1 | 1 |
| CCOc1cc(-c2nc(-c3ccccc3OC)no2)cc(OCC)c1OCC | 0.978 | 1 | 1 |
| CCNC(=O)c1ccccc1-c1nc(-c2ccc(OC)cc2)no1 | 0.785 | 1 | 1 |

| Compound | proportion of mobile M. hapla J2 (Meloidogyne hapla J2) | proportion of mobile C. elegans dauer larvae [1] | proportion of mobile D. dipsaci (Ditylenchus dipsaci) |
| --- | --- | --- | --- |
| Cc1ccc(-c2noc(COc3cccc(C)c3)n2)cc1 | 0.972 | 1 | 1 |
| COc1ccc(-c2noc(COc3ccc(Cl)cc3Cl)n2)cc1 | 0.874 | 1 | 1 |
| COc1ccc(-c2nnc(SCC(=O)N(C)c3ccccc3)o2)cc1 | 1.05 | 1 | 1 |
| COc1ccc(Cl)cc1-c1noc(COc2ccc(Cl)cc2)n1 | 0.964 | 1 | 1 |
| CCn1c(SCc2nc(-c3cccs3)no2)nnc1-c1ccco1 | 0.813 | 1 | 1 |
| Cc1ccc(CSc2nnc(-c3ccco3)o2)c(C)c1 | 0.687 (active) | 1 | 1 |
| Cc1ccc(-c2nnc(SCC(=O)NCc3ccccc3)o2)cc1 | 1.04 | 1 | 1 |
| CN(C)C(=O)c1ccccc1-c1nc(-c2ccc(Cl)cc2)no1 | 0.963 | 1 | 1 |
| Cc1ccc(OCc2nc(-c3ccccc3Cl)no2)cc1C | 1.04 | 1 | 1 |
| COc1ccccc1-c1nnc(SCC(=O)Nc2ccc(F)cc2)o1 | 0.995 | 1 | 1 |
| Cc1ccc(-c2nnc(SCc3c(C)cc(C)cc3C)o2)cc1 | 0.926 | 1 | 1 |
| COc1ccc(NC(=O)CSc2nnc(-c3ccccc3C)o2)cc1 | 0.838 | 1 | 1 |
| Clc1ccc(OCc2nc(-c3ccccc3)no2)c(Cl)c1 | 0.796 | 1 | 1 |
| O=C(CSc1nnc(-c2ccccc2)o1)Nc1ccccc1C(F)(F)F | 0.918 | 1 | 1 |
| COc1ccc(-c2noc(-c3cccc(Br)c3)n2)cc1 | 0.987 | – | 1 |
| Cc1cccc(NC(=O)CSc2nnc(-c3ccncc3)o2)c1C | 1.02 | 1 | 1 |
| Cc1cccc(-c2nnc(SCC(=O)NC(C)c3ccccc3)o2)c1 (stereo not drawn) | 0.89 | – | 1 |
| Cc1ccc(C)c(OCc2nc(-c3cccnc3)no2)c1 | 1.04 | 1 | 1 |
| CC(C)C(=O)Nc1ccccc1-c1nc(-c2cccnc2)no1 | 0.935 | – | 1 |
| O=C(Nc1ccccc1-c1nc(-c2ccncc2)no1)c1ccccc1Cl | 0.979 | – | 1 |
| Clc1cccc(-c2nc(-c3ccncc3)no2)c1 | 0.634 (active) | 1 | 1 |
| COc1ccccc1-c1nc(-c2ccc(Br)cc2)no1 | 1.04 | – | 1 |
| COc1ccccc1CC(=O)Nc1ccc(-c2noc(-c3ccccc3C)n2)cc1 | 0.743 | – | 1 |

Reference: the supplement of paper PMC11219838
